Source: ChEMBL document CHEMBL3988442, “University of Dundee, Small-Polar-MMV Screening Library” (2021)
Hit rate of the full screen: of about 48,000 compounds, about 13,000 (27%) showed an effect of 50% or more. The list shows a part of the results.

These compounds were tested on Wolbachia pipientis (assay: Anti-Wolbachia Cell-Based Screen). Conditions: 5 µM.
Format: functional
Parameters: scale not given: in the data most compounds retested in dose-response had high values

Compound	Percent Effect
Cc1noc(CNc2cc3c(cc2Cl)OCCCO3)n1	2.534%
Cc1cc(-c2ccccc2)nc(C2CCCN2S(C)(=O)=O)n1 (stereo not drawn)	91.07%
CNC(=O)c1cccc(CNC(C)c2cc(C)ccc2OC(F)F)c1 (stereo not drawn)	2.562%
Cc1ccc(OCCCNC(=O)C2(C)CC(=O)N3C=CC=CC3=N2)cc1 (stereo not drawn)	121.9%
COCC1c2nnn(CC3CC3)c2CCN1C(=O)c1cc(C)on1 (stereo not drawn)	18.93%
CN(CCc1ccccc1)c1cnn(Cc2ccccn2)c(=O)c1	5.151%
Cc1ccc(N2CCCC(N(C)Cc3cc(C)no3)C2)nn1 (stereo not drawn)	1.683%
Cc1ccc(S(=O)(=O)N2CCC(N3CCCCC3)CC2)cc1C	2.331%
Cc1nc(CN2Cc3nccn3CC(CN3CCCC3)C2)cs1.O=C(O)C(F)(F)F.O=C(O)C(F)(F)F (stereo not drawn)	-3.569%
CC1(C)OC(=O)N(CC(=O)N2CCC(c3ccccc3F)C2)C1=O (stereo not drawn)	96.35%
Cc1cnn(CC(=O)N2CCC3(CCC(=O)N(C4CCCC4)C3)CC2)c1	-24.67%
CC(O)CN(Cc1cccc(C(N)=O)c1)c1ccccc1 (stereo not drawn)	-3.401%
Cc1nc(C)n(C2CCCN(C(=O)c3csnn3)C2)n1 (stereo not drawn)	-2.311%
O=C(CC1CC1)N1CCCn2nnc(CNc3ncccn3)c2C1	92.45%
CO[C@H]1CN(S(=O)(=O)c2cn(C)cn2)[C@@H]2CCCO[C@H]12	-0.7123%
CS(=O)(=O)NCCC(=O)NC1(c2ccc(F)cc2)CCCC1	-19.35%
O=c1ccc2c([nH]1)CCN(S(=O)(=O)c1ccc3c(c1)CCCC3)C2	-15.49%
O=S(=O)(NCC1CCN(c2cnccn2)CC1)c1ccc(F)c(Cl)c1	114.1%
C[C@@H]1CN(C(=O)c2ccc(C#N)nc2)C[C@@]1(O)C1CC1	-20.15%
O=C(CCCn1cncn1)N1CCCC1c1noc(C2CC2)n1 (stereo not drawn)	94.63%
CN(CC1CC1)C(=O)Cc1csc(-c2ncccn2)n1	-2.04%
N#Cc1ccccc1CNC(C(=O)N1CCOCC1)c1ccccc1 (stereo not drawn)	-7.429%
CCCN1CCc2c(C(=O)N(C)Cc3ccccn3)nn(C)c2C1.O=C(O)C(F)(F)F.O=C(O)C(F)(F)F.O=C(O)C(F)(F)F	5.255%
Cc1ccccc1CN1CCCN(C2CCOC2=O)CC1 (stereo not drawn)	1.458%
O=C1N(Cc2cccc(F)c2F)CCCC1(O)CNCc1ccccc1 (stereo not drawn)	16.03%

Compound	Percent Effect
CC(C)N(C)S(=O)(=O)N(C)Cc1ccc2c(c1)OCO2	-1.448%
COC(=O)c1cccn1C1CCN(C(=O)c2ccc(C)[nH]c2=O)CC1	102.8%
COC(=O)N1CCCC(NC(=O)NCc2csc(C)n2)C1 (stereo not drawn)	-0.338%
Fc1ccc2[nH]c(C3CCCN3CCCn3cccn3)nc2c1 (stereo not drawn)	-31.47%
CC(C(=O)N1CCOCC1)N1CCc2cncnc2C1 (stereo not drawn)	24.13%
CC(C)(CO)NC(=O)C1CCC(=O)N(Cc2ccc(Cl)cc2)C1 (stereo not drawn)	-2.281%
Cc1ccc(-c2ncc(C(=O)N3CCCC(CCN)C3)c(O)n2)cc1 (stereo not drawn)	0.928%
Cc1ccccc1S(=O)(=O)NC(=O)C1(c2ccccc2)CCC1	93.86%
Cc1nccn1-c1ccc(CNC(=O)c2ccc[nH]2)cn1	15.47%
CC(C)(C)Nc1c(C2CCN(C(=O)C3CC3)CC2)nc2ccccn12	95.08%
Cn1cc(CC(=O)N2CCOC(c3nc(C(C)(C)C)n[nH]3)C2)cn1 (stereo not drawn)	-9.292%
CCCN(CC1CC1)S(=O)(=O)c1ccc(NC(C)=O)cc1	9.5%
CC[C@@H](NC(C)=O)C(=O)NCc1cccnc1Oc1ccccc1OC	5.567%
CN1CCC(CN(C)S(=O)(=O)CC2CCCCC2)CC1	-3.898%
N#Cc1cnn(C(=O)CCCOc2ccccc2Cl)c1N	5.085%
Cc1cnc(-c2nc(-c3cccc(CN4CCOCC4)c3)no2)cn1	4.673%
CN(C)CCNc1ccc(-c2nc(-c3ccccc3F)no2)cn1	-20.15%
N[C@@H]1c2ccccc2C2(CCN(C(=O)c3ccccc3O)CC2)[C@H]1O	0.509%
COCCCN1CC2(CCCN(CCn3cc(Cl)cn3)C2)CCC1=O (stereo not drawn)	116.7%
O=S(=O)(Cc1ccccc1F)NCCCN1CCCCC1	-1.108%
CC(C)OCc1nn(C)c2c1CCN(CC1CC1)C2.O=C(O)C(F)(F)F	103.7%
CC1c2ncc(CN3CCN(C)CC3)n2CCN1Cc1ccc(F)cc1.O=C(O)C(F)(F)F.O=C(O)C(F)(F)F.O=C(O)C(F)(F)F (stereo not drawn)	94.11%
O=C(CCc1cccc(F)c1F)N1CCCC(n2cncn2)C1 (stereo not drawn)	102.1%
Cc1ncsc1CN1CCOC(C)(C(N)=O)C1 (stereo not drawn)	122.3%
Cc1cccc(N(C)S(=O)(=O)c2cc(C(=O)O)cs2)c1C	-9.49%

Compound	Percent Effect
CC(O)CN(CC(=O)NC(=O)NCC(F)(F)F)c1ccccc1 (stereo not drawn)	-9.09%
CCOC(=O)c1cc2c(=O)[nH]c(=O)n(CCc3ccccc3)c2nc1C	-3.034%
Cc1nnc(NCc2ccc(Cl)cc2)o1	-6.045%
CC(C(=O)N(C)C1CCCCC1)S(=O)(=O)Cc1csc(-c2cccs2)n1 (stereo not drawn)	-23.89%
Cl.c1cnc(Nc2cncc(C3CCCN3)n2)cn1 (stereo not drawn)	154.6%
CN(Cc1ccccc1F)C(=O)CS(=O)(=O)Cc1ccc(Cl)c(Cl)c1	6.215%
Cl.Cn1ccnc1CNC(=O)c1cnc(C2CCNCC2)cn1	74.03%
COc1cc(CCNC(=O)NCCC2CCCO2)ccc1C (stereo not drawn)	-11.71%
COc1ccc(CN(C)CC(=O)NC2(C)CCS(=O)(=O)C2)cc1F (stereo not drawn)	-5.934%
Cc1cc(C)n(-c2cncc(NCCNC(=O)CC3CCCC3)n2)n1	5.332%
CNC(=O)C1CN(C(=O)c2ccccc2)Cc2cn(C)nc21 (stereo not drawn)	107.7%
O=C(O)C(F)(F)F.O=C(c1ccc(F)cc1)N1C[C@@H]2COC[C@]2(COc2cccnc2)C1	125.5%
CN(Cc1cccs1)C1CCC[C@@H]2CN(C(=O)c3cnccn3)C[C@H]12.O=C(O)C(F)(F)F (stereo partly drawn)	14.26%
Cc1noc(C)c1-c1cc(CCC2CN(CCC(N)=O)CCO2)ncn1 (stereo not drawn)	120.1%
OC1CCCN(Cc2ccc(F)c3cccnc23)C1 (stereo not drawn)	11.38%
Cc1ccc(F)c2c1CCCN2C(=O)Cc1c(C)nn(C)c1C	-7.331%
CC(C)(C)OC(=O)N1CCCN1C(=O)c1cccc2cc[nH]c12	-15.66%
CCCNC(=O)c1ccc(NC(=O)c2cccc(OCC)c2)cc1	17.24%
CCn1ccc(NC(=O)CN2C(=O)CC(C)(C)c3ccccc32)n1	127.7%
CN(C)C(=O)C1CCc2nnc(C(C)(C)C)n21 (stereo not drawn)	107%
O=C(c1nc2sccn2c1-c1ncc[nH]1)N1CCCCC1	87.63%
CCOc1ccc(CC(CNC(=O)c2ccoc2C)C(N)=O)cc1 (stereo not drawn)	-14.81%
O=C(Nc1ccc(Cn2cccn2)cc1)N1CCC(CO)CC1	5.025%
